The record followed here is PubChem BioAssay AID651548 (Broad Institute, 2012).

Screen size: about 57,000 compounds; about 200 (0.35%) were called active.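 Rule for the calls: active = mean inhibition of replicates at least 50% and every single replicate also reaching 50%; inconclusive = mean inhibition at least 50% but some replicate falls below 50%; inactive = mean inhibition under 50%.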 Only a selection was taken, and actives are over-represented in it overall.

By inhibition is commonly meant the relative decrease from the control value, in per cent.

This assay deals with Histone-lysine N-methyltransferase EZH2 (Homo sapiens) (UniProt Q15910). The assay can be described thus: inhibition of PRC2 H3K27 methylation – biochemical, DELFIA time-resolved fluorescence, single point, primary screen (AID 651548).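 Note: dimethyl H3K27 on biotinylated H3 21-44 peptide detected by antibody; plate controls were median neutral control wells for no effect and median positive control wells for full effect.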 The conditions noted are these: DELFIA TRF, 1 h, at 12.5 µM, stronger effect = higher value.
Sequence of Histone-lysine N-methyltransferase EZH2 (Homo sapiens) (Q15910 whole entry, looked up): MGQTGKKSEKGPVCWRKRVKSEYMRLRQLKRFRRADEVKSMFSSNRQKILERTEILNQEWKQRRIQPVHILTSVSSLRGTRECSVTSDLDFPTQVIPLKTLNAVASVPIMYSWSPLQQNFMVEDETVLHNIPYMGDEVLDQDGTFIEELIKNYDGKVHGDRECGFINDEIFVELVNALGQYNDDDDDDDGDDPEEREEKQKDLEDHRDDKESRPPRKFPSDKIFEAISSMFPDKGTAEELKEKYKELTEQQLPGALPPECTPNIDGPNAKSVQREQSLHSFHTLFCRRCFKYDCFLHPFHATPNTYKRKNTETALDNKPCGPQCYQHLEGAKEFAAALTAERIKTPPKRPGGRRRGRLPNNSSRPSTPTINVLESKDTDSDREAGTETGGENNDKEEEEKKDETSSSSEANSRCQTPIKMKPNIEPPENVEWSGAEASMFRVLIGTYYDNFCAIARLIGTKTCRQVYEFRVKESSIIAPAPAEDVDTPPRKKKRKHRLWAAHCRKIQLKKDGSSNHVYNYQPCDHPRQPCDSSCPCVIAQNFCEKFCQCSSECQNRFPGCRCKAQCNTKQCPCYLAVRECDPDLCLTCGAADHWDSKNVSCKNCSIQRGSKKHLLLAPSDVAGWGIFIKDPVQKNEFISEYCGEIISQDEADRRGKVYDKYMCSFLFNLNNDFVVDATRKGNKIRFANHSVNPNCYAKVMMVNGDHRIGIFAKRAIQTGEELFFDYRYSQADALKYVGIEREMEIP
As for `COc1ccccc1CNC(=O)C[C@H]1C[C@H]2c3cc(NS(=O)(=O)c4ccc(F)cc4)ccc3O[C@H]2[C@@H](CO)O1`, the inhibition was -7.14% (inactive).

As to `O=C(CCN1CCCCC1)N[C@H]1CC[C@H](CCNS(=O)(=O)c2ccc(F)cc2)O[C@@H]1CO`, the inhibition is 4.74% (inactive).

As to `CN(C)C(=O)C[C@H]1C[C@@H]2c3cc(NC(=O)NC4CCCCC4)ccc3O[C@@H]2[C@@H](CO)O1`, the inhibition was 9.52% (inactive).

On to `CO[C@@H](CN(C)C(=O)c1ccc2c(c1)OCO2)[C@@H](C)CN([C@H](C)CO)S(=O)(=O)c1ccccc1`, for which the inhibition was -0.585% (inactive).

Consider `CC1=COC(O[C@@H]2O[C@H](CO)[C@@H](O)[C@H](O)[C@H]2O)C2C1CC(O)C2CO` (some centres not stated), for which the inhibition is 58.6% (active).

In the case of `CO[C@@H]1CN(C)C(=O)c2ccc(NC(=O)Nc3c(C)noc3C)cc2OC[C@@H](C)NC[C@H]1C`, the inhibition was 0.549% (inactive).

With `COCC(=O)N(C)C[C@@H]1Oc2ncc(C#C[C@H](C)O)cc2C(=O)N([C@@H](C)CO)C[C@@H]1C`, the inhibition is -0.468% (inactive).

On to `CC1=CCC(C(C)(C)O[C@@H]2O[C@H](COC(=O)c3cc(O)c(O)c(O)c3)[C@@H](O)[C@H](O)[C@H]2O)CC1` (some centres not stated), for which the inhibition is 91.8% (active).

As for `C[C@H](CO)N1C[C@H](C)[C@@H](CN(C)C(=O)c2ccccc2)OCCCC[C@H](C)Oc2ccc(NC(=O)c3ccccc3)cc2C1=O`, the inhibition is -18.6% (inactive).

On to `CC(C)NC(=O)N(C)C[C@@H]1Oc2cc(C#C[C@H](C)O)ccc2S(=O)(=O)N([C@@H](C)CO)C[C@H]1C`, for which the inhibition was 8.88% (inactive).

For `O=C(C[C@H]1C[C@@H]2c3cc(NC(=O)C4CCC4)ccc3O[C@@H]2[C@@H](CO)O1)NCCN1CCCCC1`, the inhibition was 1.25% (inactive).

`C[C@H]1CN([C@@H](C)CO)S(=O)(=O)c2ccc(-c3cccnc3)cc2O[C@H]1CN(C)C(=O)C1CCCCC1`: the inhibition was 0.754% (inactive).

For `COc1cccc(NC(=O)Nc2ccc3c(c2)C(=O)N(C)C[C@@H](OC)[C@H](C)CN(CC2CC2)[C@H](C)CO3)c1`, the inhibition was -8.45% (inactive).

For `C[C@H]1CN([C@@H](C)CO)C(=O)c2cccc(NC(=O)Nc3ccccc3)c2O[C@H]1CN(C)Cc1ccc(C(F)(F)F)cc1`, the inhibition was -14.8% (inactive).

For `O=C(C[C@@H]1C[C@@H]2c3cc(NC(=O)Nc4ccccc4F)ccc3O[C@@H]2[C@@H](CO)O1)NCCc1ccccc1`, the inhibition was -11.7% (inactive).

Turning to `O=C(C[C@H]1C=C[C@H](NC(=O)Nc2ccc(C(F)(F)F)cc2)[C@@H](CO)O1)NCCN1CCCC1`, the inhibition is 11.8% (inactive).

With `C[C@@H]1CN([C@@H](C)CO)C(=O)Cc2cc(NC(=O)C3CCCCC3)ccc2O[C@H]1CN(C)C(=O)Nc1ccccc1`, the inhibition was 1.25% (inactive).

Regarding `C[C@@H]1CN([C@H](C)CO)S(=O)(=O)c2ccc(C#CCC3CCCC3)cc2O[C@H]1CN(C)Cc1ccc(C(=O)O)cc1`, the inhibition is 58.1% (active).

As for `O=C(Nc1ccccc1F)N[C@H]1C=C[C@H](CC(=O)N2CCCCC2)O[C@H]1CO`, the inhibition was 11.6% (inactive).

With `CN(C)C(=O)C[C@H]1C[C@H]2c3cc(NC(=O)Nc4ccc(C(F)(F)F)cc4)ccc3O[C@H]2[C@@H](CO)O1`, the inhibition was -22.5% (inactive).

Regarding `O=C(C[C@@H]1C[C@@H]2c3cc(NC(=O)NC4CCCC4)ccc3O[C@@H]2[C@H](CO)O1)NCC(F)(F)F`, the inhibition was 3.2% (inactive).

`C[C@@H]1CN([C@H](C)CO)S(=O)(=O)c2ccc(C#Cc3ccccc3F)cc2O[C@@H]1CN(C)C(=O)c1ccc2c(c1)OCO2`: the inhibition was -7.72% (inactive).

Take `C[C@@H]1CN([C@H](C)CO)S(=O)(=O)c2ccc(-c3ccccc3)cc2O[C@H]1CN(C)C(=O)C1CCC1`: the inhibition was -4.42% (inactive).

Turning to `C[C@H]1CN([C@@H](C)CO)C(=O)c2cc(Br)cnc2O[C@@H]1CN(C)S(=O)(=O)c1ccc(F)cc1`, the inhibition is 30.8% (inactive).

In the case of `O=C(C[C@@H]1C=C[C@@H](NC(=O)C2CC2)[C@H](CO)O1)NCCCN1CCOCC1`, the inhibition was -1.42% (inactive).

Take `O=C(C[C@H]1C[C@@H]2c3cc(NS(=O)(=O)c4ccc(F)cc4)ccc3O[C@@H]2[C@H](CO)O1)NCc1cccc(F)c1`: the inhibition was -5.18% (inactive).

As to `CCC(=O)Nc1ccc2c(c1)C(=O)N(C)C[C@H](OC)[C@@H](C)CN(C(=O)c1cnccn1)[C@@H](C)CO2`, the inhibition is 11.1% (inactive).

As to `O=C(NCC[C@H]1CC[C@@H](NC(=O)c2ccncc2)[C@@H](CO)O1)Nc1ccc(Cl)cc1`, the inhibition is 1.17% (inactive).

Turning to `COc1ccccc1NC(=O)N[C@H]1CC[C@@H](CC(=O)N[C@@H](C)c2ccccc2)O[C@H]1CO`, the inhibition was -11.3% (inactive).

For the compound `CN(C)C(=O)C[C@H]1CC[C@H](NC(=O)NC2CCCC2)[C@@H](CO)O1`, the inhibition is 6.6% (inactive).

For `CO[C@H]1CN(C)C(=O)c2cc(NC(=O)Nc3ccccc3F)ccc2OC[C@@H](C)N(CCC(F)(F)F)C[C@@H]1C`, the inhibition was -15.8% (inactive).

Turning to `C/C=C1/[C@H](O[C@@H]2O[C@H](CO)[C@@H](O)[C@H](O)[C@H]2O)OC=C2C(=O)O[C@@H]3C[C@@H](C(C)CO)[C@H](COC(=O)C[C@H]21)[C@H]3C` (some centres not stated), the inhibition was -12.8% (inactive).

In the case of `O=C(C[C@H]1C=C[C@@H](NC(=O)c2ccc(F)cc2)[C@@H](CO)O1)NCCc1ccncc1`, the inhibition is -4.57% (inactive).

As for `O=C(N[C@@H]1CC[C@@H](CCNS(=O)(=O)Cc2ccccc2)O[C@@H]1CO)c1ccccc1F`, the inhibition was -4.43% (inactive).

On to `C[C@@H]1CN([C@@H](C)CO)S(=O)(=O)c2ccc(-c3ccc(F)cc3)cc2O[C@H]1CN(C)C(=O)c1ccccc1F`, for which the inhibition was -11% (inactive).

As to `O=C(C[C@@H]1C[C@@H]2c3cc(NC(=O)Nc4ccc(F)cc4)ccc3O[C@@H]2[C@H](CO)O1)NCC(F)(F)F`, the inhibition is -13.1% (inactive).

On to `CCCNC(=O)N(C)C[C@H]1Oc2cc(-c3ccncc3)ccc2S(=O)(=O)N([C@H](C)CO)C[C@@H]1C`, for which the inhibition is 2.1% (inactive).

As to `COCC(=O)Nc1ccc2c(c1)[C@@H]1C[C@H](CC(=O)NCc3cc(F)ccc3F)O[C@@H](CO)[C@@H]1O2`, the inhibition was -6.69% (inactive).

In the case of `CO[C@@H]1CN(C)C(=O)c2cc(NC(=O)C3CCC3)ccc2OC[C@H](C)N(C(=O)CN(C)C)C[C@@H]1C`, the inhibition is -0.841% (inactive).

Regarding `C[C@@H]1CN([C@@H](C)CO)S(=O)(=O)c2ccc(C3=CCCCC3)cc2O[C@@H]1CN(C)C(=O)CN(C)C`, the inhibition was -15.1% (inactive).

Regarding `COCC(=O)N(C)C[C@@H]1Oc2cc(C#CCC(C)C)ccc2S(=O)(=O)N([C@@H](C)CO)C[C@@H]1C`, the inhibition is 7.89% (inactive).

As to `C[C@@H]1CN([C@@H](C)CO)C(=O)c2cc(C3=CCCC3)cnc2O[C@H]1CN(C)C(=O)c1ccccn1`, the inhibition was -1.13% (inactive).

Regarding `C[C@@H]1CCCCO[C@H](CN(C)C)[C@H](C)CN([C@@H](C)CO)C(=O)c2cc(NS(=O)(=O)c3ccccc3)ccc2O1`, the inhibition is -7.21% (inactive).

For the compound `O=C(C[C@@H]1CC[C@@H](NC(=O)c2ccc3c(c2)OCO3)[C@H](CO)O1)NCc1ccc(Cl)cc1`, the inhibition was 11.8% (inactive).

For the compound `CO[C@H]1CN(C)C(=O)c2cc(NS(=O)(=O)CC(F)(F)F)ccc2OC[C@H](C)N(C(=O)c2ccc3c(c2)OCO3)C[C@H]1C`, the inhibition is 13% (inactive).

Consider `COc1ccc(NC(=O)N[C@H]2CC[C@@H](CCNS(=O)(=O)c3cccc(Cl)c3)O[C@H]2CO)cc1`, for which the inhibition is -37.3% (inactive).

In the case of `CCC(=O)Nc1ccc2c(c1)OC[C@H](C)N(CC1CCCCC1)C[C@@H](C)[C@H](OC)CN(C)C2=O`, the inhibition is -10.4% (inactive).

Take `O=C(C[C@@H]1C=C[C@H](NC(=O)Nc2ccc(C(F)(F)F)cc2)[C@H](CO)O1)NCc1cccc(F)c1`: the inhibition was -12.8% (inactive).

As to `CN(C)CC(=O)Nc1ccc2c(c1)[C@H]1C[C@@H](CC(=O)NCc3ccccn3)O[C@@H](CO)[C@H]1O2`, the inhibition is -17% (inactive).

In the case of `CN(C)CC(=O)N[C@@H]1CC[C@H](CCn2cc(C3CCCC3)nn2)O[C@H]1CO`, the inhibition was -5.37% (inactive).

Regarding `O=C(N[C@H]1CC[C@@H](CCNC(=O)C2CCC2)O[C@@H]1CO)c1ccncc1`, the inhibition was -3.82% (inactive).

Regarding `CC(C)(C)S(=O)N1Cc2cc(C(=O)O)nc(-c3cccc(-c4cc5ccccc5o4)c3)c2[C@@H]1CCO` (some centres not stated), the inhibition is 9.63% (inactive).

On to `O=C(Nc1ccccc1F)N[C@@H]1CC[C@H](CCNC(=O)C2CC2)O[C@@H]1CO`, for which the inhibition is -5.22% (inactive).

For `COc1ccccc1C(=O)Nc1ccc2c(c1)C(=O)N(C)C[C@@H](OC)[C@@H](C)CN(C)[C@H](C)CO2`, the inhibition was 1.85% (inactive).

In the case of `O=C(NCC[C@@H]1CC[C@@H](NC(=O)C2CCCC2)[C@H](CO)O1)c1cnccn1`, the inhibition is -12% (inactive).

As to `C[C@H](NC(=O)C[C@H]1C=C[C@@H](NC(=O)C2CCOCC2)[C@@H](CO)O1)c1ccccc1`, the inhibition was 3.06% (inactive).

With `CO[C@@H]1CN(C)C(=O)c2cc(NS(=O)(=O)c3ccc(Cl)cc3)ccc2OC[C@H](C)NC[C@@H]1C`, the inhibition was 3.36% (inactive).

As to `CO[C@@H]1CN(C)C(=O)c2cc(NC(=O)NC3CCCCC3)ccc2OC[C@H](C)N(CC2CC2)C[C@H]1C`, the inhibition was -6.48% (inactive).

For the compound `CCCN(C)C[C@H]1OCCCC[C@H](C)Oc2ccc(NS(=O)(=O)c3ccc(C)cc3)cc2C(=O)N([C@@H](C)CO)C[C@H]1C`, the inhibition is -43.7% (inactive).

Consider `CN(C)CC(=O)N[C@H]1CC[C@@H](CCNC(=O)C2CCCC2)O[C@@H]1CO`, for which the inhibition is 4.19% (inactive).

With `COc1cccc(NC(=O)Nc2ccc3c(c2)OC[C@@H](C)NC[C@@H](C)[C@H](OC)CN(C)C3=O)c1`, the inhibition was -3.01% (inactive).

Regarding `CC(C)NC(=O)N[C@@H]1CC[C@H](CC(=O)NCCN2CCCC2)O[C@@H]1CO`, the inhibition is -11.4% (inactive).
